Screening data deposited in PubChem by several laboratories.
The list is not random: actives were taken first. Their share in the collection is about 12%.
Cl transport mod – modulators of human KCC2 chloride dependent transport; Q9H2X9; KCC2 cells, thallium flux FluoZin-2 fluorescence; B-score of Tl+ flux slope (higher = more flux/activation; lower = inhibition) at 10 µM; 190,000 tested, 2.2% active; AID 1456;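 active = thallium flux slope and its plate-corrected score both differing from the plate sample mean at a set confidence after two filtering rounds, in either direction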;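 note: slope of fluorescence scaled to starting intensity during 10 to 20 s after thallium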
Insulin prom up – MIN6 insulin promoter up-regulation | AID 1625 | MIN6 insulin promoter-GFP reporter, high-content imaging; hits give high values | z-score at 5 µM | 190,000 tested, 0.3% active;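 active = z-score above 3 at 5 µM with at least 500 cells counted in the well; inconclusive = wells under 500 cells, flagged as cytotoxic or low count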
L major viab – reduces viability of Leishmania major promastigotes; AID 1063; 200,000 tested, 9% active; resazurin fluorescence viability; inhibition, % at 10 µM; in the data active = inhibition above about 50%;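 note: promastigotes grown with compound for 44 hours at 28 °C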
ROMK mod – human ROMK K+ channel modulation, primary screen | Tet-inducible ROMK, thallium flux fluorescence; actives lie on both sides | 130,000 tested, 2% active | B-score at 10 µM;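 active = signal ratio slope over the read window, or its plate-corrected B-score, at least 3 SD from the plate mean, either direction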;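 note: B-score of the F/F0 ratio slope over 7 to 12 s after thallium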
Target sequence (P48048 whole entry, looked up): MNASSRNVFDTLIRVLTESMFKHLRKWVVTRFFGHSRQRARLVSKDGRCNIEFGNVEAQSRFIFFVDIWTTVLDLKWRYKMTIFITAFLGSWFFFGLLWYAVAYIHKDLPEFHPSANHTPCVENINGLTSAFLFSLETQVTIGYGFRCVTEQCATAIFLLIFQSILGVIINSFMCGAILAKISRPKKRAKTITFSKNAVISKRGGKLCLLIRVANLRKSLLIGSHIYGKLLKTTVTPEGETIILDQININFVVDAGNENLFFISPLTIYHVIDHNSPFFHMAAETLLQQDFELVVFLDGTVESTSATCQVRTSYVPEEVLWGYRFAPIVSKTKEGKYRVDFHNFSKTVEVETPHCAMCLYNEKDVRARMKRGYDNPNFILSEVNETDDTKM
WT yeast gro inh – growth inhibition of WT yeast, mitochondrial fusion screen; inhibition, % at 10 µM; 190,000 tested, 2.1% active; mitochondrial fusion phenotypic screen, WT strain; in the data active = inhibition above about 58%; tested in S. cerevisiae
INS promoter inh – TRM-6 insulin promoter activity inhibition; inhibition, % at 2 µM; TRM-6 cells (human fetal islet line), insulin promoter-eGFP reporter, imaging; reporter expression induced with tamoxifen; AID 1273; 130,000 tested, 0.9% active;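 active = inhibition above the mean plus 3 SD, with well images judged a real hit on visual review, cut at about 60% in these data, passing the limit was not always enough; inconclusive = inhibition over the cutoff but images rejected on review; inactive = inhibition not above the cutoff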
Of the large screens only hits and unclear results are named; the others gave an inactive call.

CCOC(=O)C1(CCOc2ccccc2)CCN(Cc2ccc(CO)o2)CC1	L major viab 62 (no result: INS promoter inh)
CCCN1C(=O)c2cc(C(=O)Nc3ccc(OC)c(OC)c3)ccc2C1Nc1ccc(OC)c(OC)c1 (stereo not drawn)	none
CC(C#CCN1CCCCC1)OCCOCc1ccccc1 (stereo not drawn)	none (no result: INS promoter inh)
CCOC(=O)N1CCC(N(CCN(C)C)C(=S)Nc2ccc(OCC)cc2)CC1	none
Cc1ccccc1CS(=O)(=O)c1nnc([C@H](Cc2ccccc2)NC(=O)OC(C)(C)C)o1	INS promoter inh 78 (no result: Cl transport mod)
O=C(CN(c1cccc([N+](=O)[O-])c1)S(=O)(=O)c1ccccc1)NCc1ccccc1	L major viab 96
CC(C)(C)n1nnnc1CN(Cc1ccco1)Cc1cc2cc3c(cc2[nH]c1=O)OCO3	none (no result: Cl transport mod, ROMK mod)
CSc1nnc(C(C)(C)C)c(=O)n1/N=C/c1c(O)ccc2ccccc12	none (no result: L major viab, ROMK mod, WT yeast gro inh, INS promoter inh)
CC1(C(=O)NCCc2c[nH]c3ccccc23)C=CCN1C(=O)c1ccccc1 (stereo not drawn)	none
O=C(NCc1ccco1)c1ccc(C(F)(F)F)cc1	INS promoter inh 78
CCC(CC)NC(=O)c1ccc2c(c1)OCCO2	none (no result: WT yeast gro inh)
Cc1cc(=O)[nH]c(SCC(=O)Nc2ccc3c(c2)OCCO3)n1	none (no result: INS promoter inh)
Cc1cccc(S(=O)(=O)N2CCC(CO)(Cc3ccccc3)CC2)c1	none (no result: INS promoter inh)
COc1ccc(/C=N/Nc2nnc(Cc3ccc(OC)c(OC)c3)c(=O)[nH]2)cc1OC	L major viab 81
C=C(C)C(=O)Nc1cccc(C2=NOC3(C2)C[C@@H](C(N)=O)N(C(=O)/C=C/C=C/C)C3)c1 (stereo partly drawn)	none (no result: L major viab, ROMK mod, WT yeast gro inh, INS promoter inh)
CCOc1cccc(C(=O)N2CCCCC2c2cccnc2)c1 (stereo not drawn)	none (no result: Cl transport mod, ROMK mod)
COc1ccccc1/C=C1\SC(=S)N(CCC(=O)NC2=NCCS2)C1=O	L major viab 52
Cc1ccccc1NC(=S)NCCSc1ccc(Cl)cc1	WT yeast gro inh 79.7 (no result: Insulin prom up)
O=C(COC(=O)c1ccc(NS(=O)(=O)c2ccc3c(c2)OCCO3)cc1)NC1CC1	INS promoter inh 92
Cc1cccc(/C=C/C(=O)c2ccc(NC3=NCCCS3)cc2)c1	L major viab 77 (no result: ROMK mod, INS promoter inh)
COc1ccc(NC(=O)Cc2ccc(C)cc2)c([N+](=O)[O-])c1	L major viab 91 (no result: ROMK mod)
Oc1ccc2ccccc2c1/C=N/Nc1nnc(-c2ncc[nH]2)c2ccccc12	L major viab 100 (no result: Insulin prom up)
Cc1cccc(NC(=S)NC(C)(C)CC(C)(C)C)c1	WT yeast gro inh 68.5 (no result: INS promoter inh)
O=c1ccn(Cc2ccccc2)c(=O)n1Cc1ccccc1	none
CC(C)(C)c1ccc(OCc2nc(-c3ccccn3)no2)c(Br)c1	WT yeast gro inh 80 (no result: ROMK mod)
CCn1nnnc1SCC(=O)Nc1nnc(C(C)C)s1	none (no result: Cl transport mod, ROMK mod, INS promoter inh)
CC(C)n1c(Nn2cnnc2)nc2ccccc21	none (no result: ROMK mod)
CCOP(=O)(OCC)/C(C#N)=C/c1ccc(-c2ccc(F)cc2F)o1	none (no result: L major viab, ROMK mod, WT yeast gro inh, INS promoter inh)
CCN(CC)C(=O)C1CC(c2ccc(OC)cc2)=NO1 (stereo not drawn)	none (no result: Cl transport mod, ROMK mod)
O=C(Nc1cccc(NC(=O)C2CC3CCCC(C2)C3=O)n1)C1CC2CCCC(C1)C2=O (stereo not drawn)	none
COc1ccc2cc(CN(Cc3ccco3)C(c3nnnn3C3CCCCC3)C(C)C)c(=O)[nH]c2c1 (stereo not drawn)	L major viab 98.5 (no result: Insulin prom up, ROMK mod)
O=C(c1cc2ccccc2oc1=O)N(Cc1ccco1)CC1CCCO1 (stereo not drawn)	none
O=S(=O)(CCOc1ccccc1)N1CCOCC1	none
CSc1c(CC(=O)NCCO)n(C)c2ccccc12	none (no result: Insulin prom up, ROMK mod)
CCOc1ccc(-n2c(-c3ccccc3)c[n+]3c2CCCCC3)cc1	Insulin prom up inconclusive, L major viab 100 (no result: ROMK mod, INS promoter inh)
CC1(C)C=Cc2c(c3c(c4c(=O)c(-c5ccc(O)cc5)coc24)OC(C)(C)CC3)O1	WT yeast gro inh 71.4 (no result: INS promoter inh)
COc1cccc(-c2noc(-c3ccoc3C)n2)c1	none (no result: INS promoter inh)
CSc1cccc(NC(=S)N(Cc2ccccc2)Cc2cccnc2)c1	L major viab 96 (no result: INS promoter inh)
Cc1ccc(C)c(N2CCN(C(=O)c3ccccc3Br)CC2)c1	WT yeast gro inh 58 (no result: Insulin prom up, ROMK mod, INS promoter inh)
CCOC(=O)/C(C#N)=C/c1ccc(OC(=O)c2ccco2)c(OCC)c1	none (no result: ROMK mod, INS promoter inh)
O=S(=O)(c1cccs1)N1CCN(Cc2nc3ccccc3s2)CC1	none (no result: ROMK mod)
Cc1nonc1C(=O)N/N=C/c1ccncc1	none
COc1nc2c(s1)C(=O)NCCC2	none (no result: Cl transport mod)
